A selection: hits, their analogues and other compounds. The true share with any hit is near 2.6%.
IDE cell inh: inhibitors of human insulin-degrading enzyme in cells. P14735. HEK cells, FAbetaB cleavage, fluorescence polarization. inhibition, % at 5.59 µM. 320,000 compounds, 0.41% hits. AID 434962;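 active means percent inhibition above the average of all tested compounds plus 3 SD, set per screening campaign, cut at about 16% in these data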;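 further: IDE supplied by intact live HEK cells; FP after avidin binding of uncleaved biotin substrate so inhibition keeps polarization high; 0% = DMSO wells and 100% = 60 µM reference IDE inhibitor Ii1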
Target sequence (P14735 whole entry, looked up): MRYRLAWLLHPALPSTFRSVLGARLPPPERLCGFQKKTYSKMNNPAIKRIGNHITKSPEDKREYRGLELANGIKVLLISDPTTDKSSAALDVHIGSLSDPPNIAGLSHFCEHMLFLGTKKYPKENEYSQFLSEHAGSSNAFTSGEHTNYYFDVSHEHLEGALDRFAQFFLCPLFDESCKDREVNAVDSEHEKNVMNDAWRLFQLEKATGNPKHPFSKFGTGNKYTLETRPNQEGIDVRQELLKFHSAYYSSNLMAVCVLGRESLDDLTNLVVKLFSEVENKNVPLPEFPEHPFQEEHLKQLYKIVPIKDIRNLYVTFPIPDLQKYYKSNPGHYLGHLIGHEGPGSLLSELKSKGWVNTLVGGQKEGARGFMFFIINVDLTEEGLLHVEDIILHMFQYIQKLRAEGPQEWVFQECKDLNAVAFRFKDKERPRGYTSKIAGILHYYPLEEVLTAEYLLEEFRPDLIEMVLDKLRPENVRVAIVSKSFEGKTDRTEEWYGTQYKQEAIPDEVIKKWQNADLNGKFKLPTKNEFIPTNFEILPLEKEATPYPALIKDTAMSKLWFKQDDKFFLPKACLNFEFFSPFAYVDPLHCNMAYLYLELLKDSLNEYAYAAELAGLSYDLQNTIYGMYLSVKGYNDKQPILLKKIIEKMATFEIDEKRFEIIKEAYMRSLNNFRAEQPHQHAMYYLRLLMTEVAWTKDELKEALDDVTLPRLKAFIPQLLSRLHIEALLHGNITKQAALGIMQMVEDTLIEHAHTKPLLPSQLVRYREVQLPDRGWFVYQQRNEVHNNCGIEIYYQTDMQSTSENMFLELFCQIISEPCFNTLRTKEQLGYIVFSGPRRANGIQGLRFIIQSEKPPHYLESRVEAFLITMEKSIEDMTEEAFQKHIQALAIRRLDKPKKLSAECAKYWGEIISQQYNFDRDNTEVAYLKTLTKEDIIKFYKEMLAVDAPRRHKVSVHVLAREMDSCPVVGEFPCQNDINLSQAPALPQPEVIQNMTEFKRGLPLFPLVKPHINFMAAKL
IDE act: IDE (human) activation, cell-based | 340,000 compounds, 0.073% hits | AID 493087 | P14735 | activation, % at 5.96 µM | HEK cells, FAbeta-B cleavage, fluorescence polarization; 0% vehicle, 100% cell-free pure enzyme wells;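 active means activation above the mean of all tested compounds plus 3 SD, set per screening campaign, cut at about 17% in these data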
CRFR2-BP antag: antagonists of CRF-binding protein/CRF-R2 receptor complex; HEK293 CRF-R2/CRF-BP, CRF-induced calcium fluorescence; AID 588475; 350,000 compounds, 0.59% hits; inhibition, % at 11.8 µM;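 active means inhibition of the ligand-induced calcium signal above about 50% at the single tested concentration, limit read from the data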
Myeloid diff MLP: promotes myeloid progenitor differentiation. 360,000 compounds, 1% hits. ER-HoxA9 myeloid progenitors, lysozyme-GFP differentiation, flow cytometry. AID 624256. calls only at 10 µM;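 active means normalized GFP-positive differentiation at or above the plate's own cutoff, the solvent-only control mean plus 3 SD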;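 further: cells exposed to compound for four days before flow analysis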
CRFBP-R2 agonist: agonists of human CRF-binding protein/CRF-R2 receptor complex | 350,000 compounds, 0.46% hits | activation, % at 13.2 µM | HEK293 CRF-R2/CRF-BP, calcium dye fluorescence (FLIPR); percent of saturating CRF peptide response;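 active means activation of at least 50%, plus an integration ratio under a set limit after plate pattern correction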;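 further: plate controls were neutral control wells without compound for no effect and CRF at EC100 for full effect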
TPT1 inhibitor: inhibitors of Candida albicans tRNA 2'-phosphotransferase TPT1; recombinant caTPT1, FP RNA substrate dephosphorylation; inhibition, % at 5 µM; 300,000 compounds, 0.81% hits; AID 1962;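 active means inhibition above the mean of all tested compounds plus 3 SD, set per screening campaign, cut at about 24% in these data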;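 further: plate controls were DMSO alone for no effect and ferristatin control at 100 nM for full effect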
* = called active by the depositor; i = inactive; ? = inconclusive; · = no result shown; + = active, no number.

SMILES | IDE cell inh | IDE act | CRFR2-BP antag | Myeloid diff MLP | CRFBP-R2 agonist | TPT1 inhibitor
O=C(NC(Nc1nc2ccc([N+](=O)[O-])cc2s1)(C(F)(F)F)C(F)(F)F)c1ccccc1Cl | 6.6 | -2.5 | 8.2 | ? | 25.3 | 17.1
Cc1ccc(C(=O)CSc2nc3cccnc3n2C)cc1 | 4.7 | -5.0 | -2.0 | + | 1.1 | -1.7
Cc1nc(SCC(=O)N2c3ccccc3NC(=O)CC2C)c2c(C)c(C)sc2n1 (centres undefined) | · | -1.1 | 13.4 | i | 0.7 | ·
COc1ccc(C=C2C(=O)c3ccccc3C2=O)cc1O | 4.0 | 2.1 | 66.1* | i | -0.7 | 4.8
COCCCN1Cc2cccc(C(=O)O)c2C1=O | 3.2 | 4.8 | 14.0 | i | -6.8 | -2.1
Cc1ncoc1C(=O)N1CCCC(N2CCN(c3cccc(C(F)(F)F)c3)CC2)C1 (centres undefined) | 9.1 | 2.6 | -4.8 | i | 0.1 | 0.0
O=C(CSc1nc2ccccc2c(=O)n1Cc1ccco1)c1ccccc1 | 4.4 | -6.0 | -13.7 | i | 6.0 | 0.5
O=C(O)c1cccc(N/N=C/c2sc(N3CCOCC3)nc2-c2ccccc2)c1 | -0.3 | 6.4 | -2.1 | i | -2.5 | 5.8
Fc1ccc(Br)cc1C1C=C(c2ccc(Br)cc2)Nc2ncnn21 (centres undefined) | -0.1 | -14.3 | -70.8 | i | 102.4* | -9.7
Cc1cc(C)nc(-n2nc(C)cc2NC(=O)CN2CCC(C)CC2)n1 | 3.0 | 0.5 | 29.9 | + | -6.5 | -2.6
O=C(Nc1scc(-c2ccccc2)c1C(=O)O)c1ccccc1F | 1.7 | 0.2 | 23.8 | i | -2.0 | -1.4
CCOC(=O)c1c(C)[nH]c(C(=O)/C(C#N)=C/c2ccc(OCC)cc2)c1C | 2.1 | -5.5 | -92.8 | + | 1.5 | 5.5
COc1ccc(CCN2C(=O)CSC2=Nc2ccc(C(C)C)cc2)cc1OC | 1.6 | · | 3.8 | + | 4.6 | -2.1
Cc1sc2ncnc(N3CCN(CCOc4ccc(Cl)cc4)CC3)c2c1C | 9.3 | -3.5 | -44.8 | + | 5.0 | -2.4
C/C(=C\c1ccccc1)C(=O)Nc1nc2ccc([N+](=O)[O-])cc2s1 | 3.4 | 1.6 | -33.5 | i | 1.7 | -1.0
CCCCNC(=S)N1CCN(c2nc3ccccc3s2)CC1 | 19.3* | -9.0 | -1.4 | i | -0.1 | -0.1
COc1ccc2cc3cc(C(=O)N4CCCCCC4)oc3nc2c1 | 1.1 | -0.6 | -3.1 | i | -0.7 | -0.1
Cc1nn(-c2ccccc2)c(N2CCCC2)c1/C=N/NC(=O)c1cccc(S(=O)(=O)Nc2ccc(Cl)cc2)c1 | 2.6 | 6.2 | 21.4 | + | -1.1 | -1.1
Cc1[nH]c2ccccc2c1SCCNC(=O)c1ccc(S(=O)(=O)N2CCCC2)cc1 | -5.7 | 3.3 | 114.2* | i | -4.0 | -0.1
CCOc1ccc(C(=O)NCC(c2cccs2)N2CCOCC2)cc1 (centres undefined) | -0.9 | 2.1 | -5.9 | i | 1.1 | ·
COCCCNc1c2c3c(cccc3[nH]c1=O)C(=O)c1ccccc1-2 | -6.9 | 33.3* | -192.1 | + | 203.9* | -18.9
COc1ccc(-c2nnc(SCC(=O)N3CCCC3=O)n2N)cc1OC | -1.6 | 2.4 | 3.9 | i | -0.7 | ·
COc1ccccc1-n1c(SCC(N)=O)nnc1-c1ccc(S(=O)(=O)N2CCCCC2)cc1 | 2.1 | -2.8 | -88.5 | i | 62.3* | -2.6
O=C(NCc1ccc(F)cc1)c1cccc(S(=O)(=O)N2CCCC2)c1 | 2.2 | 1.9 | 0.0 | i | -0.9 | 4.8
CC1CC(NC(=O)c2c(O)nc3sccn3c2=O)CC(C)(C)C1 (centres undefined) | -1.5 | 4.3 | 0.2 | + | 0.2 | 0.3
Cc1[nH]c2ccccc2c1C(=O)CN1C(=O)NC(C)(c2ccc(Cl)cc2Cl)C1=O (centres undefined) | 1.3 | 1.7 | -198.7 | i | 67.0* | 0.2
CCCN1C(=O)c2ccccc2NC1c1ccc(OC)c(CSc2ccccn2)c1 (centres undefined) | 14.3 | 4.8 | 50.5* | i | -1.8 | -2.4
FC(F)(F)c1nnc2ccc(-n3ccnc3)nn12 | 0.0 | 6.8 | -0.3 | i | 0.7 | 3.0
CN1CCc2c(sc(NC(=O)c3ccco3)c2C(N)=O)C1 | 0.5 | 5.8 | 4.9 | i | 27.0 | 9.7
Cc1cccnc1C(NC(=O)C1CCN(Cc2ccc3ccccc3n2)CC1)c1ccc(Cl)cc1 (centres undefined) | · | · | · | i | · | ·

Screens as filed in PubChem BioAssay.
